# Laboratory results taken from PubChem BioAssay (NCATS).
# Results filed as inconclusive are left out. The source made the active and inactive calls. Unless noted, the call rests on the fitted dose curve.
# Tested on: not listed separately
# Assay: qHTS for Inhibitors of the Functional Ribonucleoprotein Complex (vRNP) of Lymphocytic Choriomeningitis Arenaviruses (LCMV): Viability assay - alamar blue signal for LCMV Primary Screen (AID 1347085; calls by dose curve; tested in HEK293 reporter line; further: nearly all actives have a fitted effect of over 80% in size)
# Conditions: alamar blue viability counter-screen, LCMV vRNP screen cells; series mostly up to 57.5 µM
# Potency means the concentration at half of the fitted maximal effect.
row,Compound,Potency
1,NC(=O)c1ncn([C@@H]2O[C@H](CO)[C@@H](O)[C@@H]2O)n1,inactive
2,O=c1ccc2ccc(O)c(O)c2o1,inactive
3,COC1CCC(OC2CC(C3(C)CCC4(CC(O)C(C)C(C(C)/C=C(\C)C(=O)C(C)CC(C)C(=O)O)O4)O3)OC3(OC(C4OC(O)(CO)C(C)CC4C)CC3C)C2C)OC1C (stereo unspecified),inactive
4,CCCCC[C@H]1CCCCC[C@@H](O)C[C@H](O)[C@H](O)/C=C/C(=O)O1,inactive
5,CC(=O)/C=C1\C(=O)N(C)c2ccccc21,inactive
6,CCOC(=O)N[C@@H]1CC[C@@H]2[C@@H](C1)C[C@H]1C(=O)O[C@H](C)[C@H]1[C@@H]2C=Cc1ccc(-c2cccc(F)c2)cn1,5.44 µM (active)
7,C[C@@H]1CC=CC=CC=CC=C[C@@H](O[C@@H]2O[C@H](C)[C@@H](O)[C@H](N)[C@H]2O)C[C@@H]2O[C@](O)(C[C@@H](O)C[C@@H]3O[C@@H]3C=CC(=O)O1)C[C@H](O)[C@@H]2C(=O)O,inactive
8,CC(C)=CCCC(C)=CCCC(C)=CCCC(C)=CCCC(C)=CCCC(C)=CCCC(C)=CCCC(C)=CCCC(C)=CCO,21.7 µM (active)

# Molecular target: Nucleoprotein (Lymphocytic choriomeningitis virus (strain Armstrong)) (UniProt P09992)
# Sequence (P09992 whole entry, looked up): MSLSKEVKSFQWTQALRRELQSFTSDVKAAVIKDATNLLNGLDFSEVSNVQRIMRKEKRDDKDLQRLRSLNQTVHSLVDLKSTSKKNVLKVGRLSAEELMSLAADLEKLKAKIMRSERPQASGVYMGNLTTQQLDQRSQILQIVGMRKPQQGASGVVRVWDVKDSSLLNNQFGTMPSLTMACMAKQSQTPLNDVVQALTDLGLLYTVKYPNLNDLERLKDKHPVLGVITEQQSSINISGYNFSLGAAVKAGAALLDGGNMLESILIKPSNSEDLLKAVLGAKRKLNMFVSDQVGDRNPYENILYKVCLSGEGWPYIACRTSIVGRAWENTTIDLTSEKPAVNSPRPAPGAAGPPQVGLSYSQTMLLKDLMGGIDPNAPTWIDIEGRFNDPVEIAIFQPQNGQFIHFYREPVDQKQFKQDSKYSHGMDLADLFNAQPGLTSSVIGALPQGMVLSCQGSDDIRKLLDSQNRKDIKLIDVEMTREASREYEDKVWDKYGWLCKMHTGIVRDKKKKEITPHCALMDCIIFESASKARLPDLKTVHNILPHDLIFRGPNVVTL
# Assay: qHTS for Inhibitors of the Functional Ribonucleoprotein Complex (vRNP) of Lymphocytic Choriomeningitis Arenaviruses (LCMV): LCMV Primary Screen - GLuc reporter signal (AID 1347086); further: nearly all actives have a fitted effect of over 70% in size; on activity change, negative = inhibition: on the % scale 0 is the no-effect control and ±100 the full control effect
# Conditions: LCMV minigenome vRNP cell assay, Gaussia luciferase reporter; series mostly up to 57.5 µM
row,Compound,Potency
1,Cc1cc(C(=O)N2CCN(c3cccc(Cl)c3)CC2)n(-c2ccccc2)n1,6.85 µM (active)
2,CS(=O)(=O)N1CCc2c(-c3cnc(N)nc3)nc(N3CCOCC3)nc21,inactive
3,CC(C)CNc1ccnc(NCc2csc(-c3ccccc3)n2)n1,15.3 µM (active)
4,CNC(=O)c1ccc(Nc2cc(Nc3ccccc3S(=O)(=O)C(C)C)c3cc[nH]c3n2)nc1,27.3 µM (active)
5,COCCOc1ccc2c(c1)ncn2-c1ccc2cccc(N3CCC(N)CC3)c2n1,inactive
6,Cc1ccn(-c2ccc(-c3ncco3)cc2)c(=O)c1-c1ccc2nc(N)ncc2c1,inactive
7,NC(=O)N1CCC(CC(=O)N2CCC([C@H]3c4ncc(Br)cc4CCc4cc(Cl)cc(Br)c43)CC2)CC1,12.2 µM (active)
8,C[C@]12CC[C@@H]3c4ccc(O)cc4CC[C@H]3[C@H]1CC[C@H]2O,1.22 µM (active)
9,COc1ccc(C=Cc2cc(OC)c(OC)c(OC)c2)cc1NC(=O)[C@H](N)CO,inactive
10,CNC1CCC(N(Cc2cccc(-c3ccncc3)c2)C(=O)c2sc3ccccc3c2Cl)CC1 (stereo unspecified),10.9 µM (active)
11,NC(=O)Nc1cc(-c2ccc(CN3CCOCC3)cc2)sc1C(N)=O,inactive
12,O=C(Nc1cccc(Br)c1)c1cccc(S(=O)(=O)N2CCCCCC2)c1,15.3 µM (active)
13,c1ccc2c(Cc3c[nH]c4ccccc34)c[nH]c2c1,13.7 µM (active)
14,C[C@@H]1COC(Nc2ccc3ncnc(Nc4ccc(OCc5nccs5)c(Cl)c4)c3c2)=N1,1.22 µM (active)
15,c1cc(N[C@@H]2CCNC2)nc(-c2cnc3ccc(-c4cn[nH]c4)cn23)c1,inactive

# Tested on: not listed separately
# Assay: Cytotoxicity counterscreen for inhibitors of SARS-CoV-2 cell entry (AID 1645845); further: nearly all actives have a fitted effect of over 50% in size
# Conditions: cell viability (SARS-CoV-2 entry assay cells); series mostly up to 57.1 µM
# Outline: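 After a 15 min room-temperature ATPLite 1step step, luminescence reflected ATP remaining in HEK293-ACE2 cells exposed to compound for 1 h plus 48 h at 37 C, with percent activity set by cell and no-cell controls.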
row,Compound,Potency
1,Cc1cc(C(=O)N2CCN(c3cccc(Cl)c3)CC2)n(-c2ccccc2)n1,inactive
2,CS(=O)(=O)N1CCc2c(-c3cnc(N)nc3)nc(N3CCOCC3)nc21,3.55 µM (active)
3,CC(C)CNc1ccnc(NCc2csc(-c3ccccc3)n2)n1,22.4 µM (active)
4,Cc1cnc(Nc2ccc(CN3CCOCC3)cc2)nc1Nc1cccc(S(=O)(=O)NC(C)(C)C)c1,12.6 µM (active)
5,Cc1ccn(-c2ccc(-c3ncco3)cc2)c(=O)c1-c1ccc2nc(N)ncc2c1,inactive
6,COc1cc2ncnc(Nc3cccc(Br)c3)c2cc1OC,inactive
7,CN(C)N=Nc1nc[nH]c1C(N)=O,inactive
8,Cc1ccc(NC(=O)c2cccc(N(C)C)c2)cc1NC(=O)c1ccc(O)cc1,inactive
9,Cc1c(Cn2c(C)nc3c(C(=O)O)cc(N4CCOCC4)cc32)cccc1C(F)(F)F,inactive
10,CNC1CCC(N(Cc2cccc(-c3ccncc3)c2)C(=O)c2sc3ccccc3c2Cl)CC1 (stereo unspecified),31.6 µM (active)
11,NC(=O)Nc1cc(-c2ccc(CN3CCOCC3)cc2)sc1C(N)=O,inactive
12,CCOC(=O)C1=C(C)NC(=S)NC1c1cccc(O)c1 (stereo unspecified),inactive
13,Cc1c(NC(=O)OC[C@@H]2COCCN2)cn2ncnc(Nc3ccc4c(cnn4Cc4cccc(F)c4)c3)c12,inactive
14,c1ccc2c(Cc3c[nH]c4ccccc34)c[nH]c2c1,inactive
15,CC1=C(CC(=O)O)c2cc(F)ccc2C1=Cc1ccc(S(C)=O)cc1 (stereo unspecified),inactive
16,Nc1nc(N)c2nc(-c3cccc(O)c3)c(-c3cccc(O)c3)nc2n1,inactive
17,C[C@@H]1COC(Nc2ccc3ncnc(Nc4ccc(OCc5nccs5)c(Cl)c4)c3c2)=N1,31.6 µM (active)
18,C#Cc1cccc(Nc2ncnc3cc(OCCOC)c(OCCO)cc23)c1,inactive
19,c1cc(N[C@@H]2CCNC2)nc(-c2cnc3ccc(-c4cn[nH]c4)cn23)c1,31.6 µM (active)

# Tested on: not listed separately
# Assay: Primary qHTS to identify inhibitors of SARS-CoV-2 cell entry (AID 1645846); further: nearly all actives have a fitted effect of over 45% in size
# Conditions: SARS-CoV-2 pseudovirus cell entry assay, luminescence; activity change, negative = inhibition: at 57.1 µM (top of the series) unless noted; series mostly up to 57.1 µM
# Outline: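 HEK293 cells stably expressing human ACE2, pre-treated 1 h with compound, then infected with MLV particles pseudotyped with Wuhan-Hu-1 spike (C-terminal 19-aa truncation). Luciferase luminescence after 48 h at 37 °C, normalised to spike PP and bald PP.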
Compound,"activity change, negative = inhibition",Potency
C[C@@H](NC(=O)c1ncnc(N)c1Cl)c1ncc(C(=O)Nc2cc(C(F)(F)F)c(Cl)cn2)s1,-12.7%,–
COCCOc1ccc2c(c1)ncn2-c1ccc2cccc(N3CCC(N)CC3)c2n1,–,12.6 µM (active)
Cc1ccn(-c2ccc(-c3ncco3)cc2)c(=O)c1-c1ccc2nc(N)ncc2c1,–,inactive
NC(=O)N1CCC(CC(=O)N2CCC([C@H]3c4ncc(Br)cc4CCc4cc(Cl)cc(Br)c43)CC2)CC1,-87.3%,–
COc1ccc(C=Cc2cc(OC)c(OC)c(OC)c2)cc1NC(=O)[C@H](N)CO,-66.1%,–
COc1cc2ncnc(Nc3cccc(Br)c3)c2cc1OC,-19.5%,–
Cc1ccc(NC(=O)c2cccc(N(C)C)c2)cc1NC(=O)c1ccc(O)cc1,–,inactive
Cc1c(Cn2c(C)nc3c(C(=O)O)cc(N4CCOCC4)cc32)cccc1C(F)(F)F,-3.96%,–
NC(=O)Nc1cc(-c2ccc(CN3CCOCC3)cc2)sc1C(N)=O,-10.1%,–
CCOC(=O)C1=C(C)NC(=S)NC1c1cccc(O)c1 (stereo unspecified),-13.9%,–
O=C(Nc1cccc(Br)c1)c1cccc(S(=O)(=O)N2CCCCCC2)c1,–,31.6 µM (active)
COc1ccc(S(=O)(=O)Nc2cccnc2Nc2ccc(O)cc2)cc1,–,6.31 µM (active)
Nc1nc(N)c2nc(-c3cccc(O)c3)c(-c3cccc(O)c3)nc2n1,-9.58%,–
Cn1cc(C2=C(c3c4n(c5ccccc35)CCC(CN)C4)C(=O)NC2=O)c2ccccc21 (stereo unspecified),-9.15% [at 11.3 µM],–
